Compounds without any hit were thinned out: in the full panel of roughly 83,000, 20% have a hit.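 Compound tested at a single concentration for 48 hours in 96-well plates; a percent growth value below 10 was scored as active.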 Activity calls are given as the source filed them.
Tests used:
Assay in all cases: NCI-60 one-dose screen, 48 h (100 = growth as untreated, 0 = no growth, -100 = all killed)
[1] = test system: NCI-H23 lung; conditions: 10 µM unless noted
[2] = test system: NCI-H226 lung; conditions: 10 µM unless noted
[3] = test system: NCI-H322M lung; conditions: 10 µM unless noted
[4] = test system: HOP-62 NSCLC; conditions: 10 µM unless noted
[5] = test system: NCI-H460 lung; conditions: 10 µM unless noted
[6] = test system: 786-0 renal; conditions: 10 µM unless noted
[7] = test system: MDA-MB-231 breast; conditions: 10 µM unless noted
[8] = test system: SF-268 CNS; conditions: 10 µM unless noted
[9] = test system: SF-539 CNS; conditions: 10 µM unless noted
[10] = test system: M14 melanoma; conditions: 10 µM unless noted
[11] = test system: HCT-15 colon; conditions: 10 µM
[12] = test system: U251 CNS; conditions: 10 µM unless noted
[13] = test system: UO-31 renal; conditions: 10 µM unless noted
[14] = test system: SK-OV-3 ovarian; conditions: 10 µM unless noted
[15] = test system: OVCAR-3 ovarian; conditions: 10 µM unless noted
[16] = test system: MDA-MB-435 melanoma; conditions: 10 µM unless noted
[17] = test system: SW-620 colon; conditions: 10 µM unless noted
[18] = test system: MCF7 breast; conditions: 10 µM unless noted
[19] = test system: HCT-116 colon; conditions: 10 µM unless noted
[20] = test system: KM12 colon; conditions: 10 µM unless noted

Measured: growth

CNC(=O)Oc1cccc(N(C)C)c1
inactive: [1] 106% | [2] 93.3% | [3] 102% | [4] 101% | [5] 105% | [6] 102% | [7] 93% | [8] 106% | [9] 100% | [10] 107% | [11] 103% | [12] 99.1% | [13] 86.6% | [14] 99.7% | [15] 110% | [16] 97.5% | [17] 104% | [18] 94.1% | [19] 113% | [20] 104%

Cc1cc([N+](=O)[O-])c(Cl)cc1NS(=O)(=O)c1ccccc1
inactive: [1] 76.5% | [2] 64.7% | [3] 85.4% | [4] 90% | [5] 73.2% | [6] 60.1% | [7] 108% | [8] 90.3% | [9] 60.6% | [10] 62.9% | [11] 73.1% | [12] 80.9% | [13] 63.8% | [14] 96% | [15] 71.7% | [16] 58.4% | [17] 93.9% | [18] 73.9% | [19] 87.3% | [20] 80.8%

CNC(C)Cc1ccccc1 (stereo not given) (tested in a mixture with another compound)
inactive: [1] 99.2% | [2] 99.5% | [3] 89.2% | [4] 98% | [5] 104% | [6] 102% | [7] 120% | [8] 108% | [9] 99.7% | [10] 103% | [11] 101% | [12] 89.9% | [13] 82.9% | [14] 92.8% | [15] 104% | [16] 104% | [17] 102% | [18] 97.3% | [19] 100% | [20] 99.8%

From PubChem BioAssay (NCI)
